CtBP-E1A blk: inhibitors of CtBP/E1A interaction; AlphaScreen GST-E1A/His-CtBP binding, 1536-well; hits give low values; activity change, % (concentration not given with the values); hit rate 0.49% among 340,000; AID 651724; in the data active = activity change below about -65%; inconclusive = mostly about -30% to -63%; note: % is set by controls: 0 for no effect and ±100 for the full control effect
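In 5 uL wells, 23 nL compound meets equimolar GST-E1A and His-CtBP (5X stock 125 nM each) for 2 h, 37 °C. Beads (5X, 50 ug/mL) then 1 h, 37 °C, dark.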
Six1-Eya2 blk: inhibitors of human Six1/Eya2 interaction; Q15475+O00167; AlphaScreen GST-Six1/His-Eya2 binding, biochemical; hits give low values; activity change, % (test concentration not listed); hit rate 0.56% among 360,000; in the data active = activity change below about -65%; inconclusive = mostly about -30% to -63%; note: % is set by controls: 0 for no effect and ±100 for the full control effect
Target sequence (O00167 whole entry, looked up): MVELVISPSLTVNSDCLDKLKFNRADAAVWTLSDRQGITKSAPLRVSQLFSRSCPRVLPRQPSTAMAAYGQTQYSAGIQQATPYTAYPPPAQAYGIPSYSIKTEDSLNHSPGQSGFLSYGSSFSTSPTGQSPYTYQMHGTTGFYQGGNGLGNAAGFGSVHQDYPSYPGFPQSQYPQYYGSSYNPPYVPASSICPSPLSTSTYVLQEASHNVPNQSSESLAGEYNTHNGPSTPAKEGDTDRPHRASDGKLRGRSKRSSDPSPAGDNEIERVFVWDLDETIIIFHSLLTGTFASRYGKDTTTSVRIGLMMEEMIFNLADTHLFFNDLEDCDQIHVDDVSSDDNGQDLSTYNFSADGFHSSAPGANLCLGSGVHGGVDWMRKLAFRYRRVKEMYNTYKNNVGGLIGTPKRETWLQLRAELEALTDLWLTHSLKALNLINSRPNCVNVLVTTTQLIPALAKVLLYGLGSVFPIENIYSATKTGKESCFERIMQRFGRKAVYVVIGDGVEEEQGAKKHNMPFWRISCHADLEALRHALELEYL
Target sequence (Q15475 whole entry, looked up): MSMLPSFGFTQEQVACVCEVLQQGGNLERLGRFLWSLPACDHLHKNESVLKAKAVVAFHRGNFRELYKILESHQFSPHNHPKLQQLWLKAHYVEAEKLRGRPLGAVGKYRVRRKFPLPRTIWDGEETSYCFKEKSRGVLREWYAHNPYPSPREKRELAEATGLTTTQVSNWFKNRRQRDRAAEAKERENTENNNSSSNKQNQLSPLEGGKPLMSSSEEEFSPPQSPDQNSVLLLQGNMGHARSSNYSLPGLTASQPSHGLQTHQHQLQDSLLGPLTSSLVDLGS
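AlphaScreen with GST-Six1 and His-Eya2 (5X mix: 250 nM and 500 nM), glutathione donor and nickel acceptor beads; buffer 50 mM Tris pH 8.0, 300 mM NaCl, 1 mM TCEP; 1 h at 37 C in the dark.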
HP1b binding inh: inhibitors of HP1-beta chromodomain binding to methylated histone tails; AlphaScreen HP1-beta / biotin-H3K9me3 peptide binding; P83916; AID 540317; hit rate 0.56% among 390,000; Potency, µM (top dose mostly 114 µM), for inactives: at the top dose activity change, negative = inhibition, usual class: inhibitors; note: potency is the fitted concentration of half-maximal effect; nearly all actives have a fitted effect of over 70% in size
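Compound inhibition of the preformed complex between 50 nM HP1-beta and 50 nM biotinylated H3K9me3 peptide was read by AlphaScreen. Buffer was PBS pH 7.4 with 0.01% Tween-20. Incubations ran 30 min at room temperature, with 10 ug/mL donor/acceptor beads.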
JMJD2A Tudor inh: JMJD2A Tudor domain (human) inhibition; O75164; AlphaScreen JMJD2A-Tudor / H3K4me3 peptide binding; hit rate 4.4% among 390,000; AID 504339; Potency, µM (titrated, usually from 114 µM), for the others: top-dose activity change, negative = inhibition, usual class: inhibitors; note: potency is the fitted concentration of half-maximal effect; % is set by controls: 0 for no effect and ±100 for the full control effect; nearly all actives have a fitted effect of over 50% in size
BAZ2B block: blocks human BAZ2B; Q9UIF8; AlphaScreen BAZ2B-H3K14Ac peptide displacement; Potency, µM (titrated, usually from 114 µM), without a hit: at the highest dose activity change, negative = inhibition, hits mostly inhibitors; hit rate 4.4% among 360,000; note: potency is the fitted concentration of half-maximal effect; % is set by controls: 0 for no effect and ±100 for the full control effect; nearly all actives have a fitted effect of over 60% in size
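Complex of BAZ2B and biotin-H3K14Ac (50 nM apiece) forms over 30 min at RT, then faces library compounds up to 110 uM for another 30 min; AlphaScreen beads added, 20 min dark incubation, luminescence read.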
G9a block: inhibitors of human histone lysine methyltransferase G9a; Q96KQ7; G9a H3K9 monomethylation, AlphaScreen, 2 h; Potency, µM (highest dose often 102 µM), inactives show at the highest dose activity, negative = inhibition, usual class: inhibitors; hit rate 8.8% among 350,000; AID 504332; note: potency is the fitted concentration of half-maximal effect; % is set by controls: 0 for no effect and ±100 for the full control effect; nearly all actives have a fitted effect of over 75% in size
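G9a (20 nM) was preincubated 15 min with compound, then reacted 2 h at room temperature with 500 nM biotin-H3K9 peptide and 20 µM SAM. Monomethyl-H3K9 detected by AlphaScreen using anti-H3K9me1 antibody.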
Starred values were filed as active, the others as inactive; ? = inconclusive; nt = no result shown; [ ] = another dose, or the depositor's remark. Rows were chosen to be rich in hits. Some 10% of all compounds tested hit in one or more screens of this group. Unless noted, calls come from the whole dose curve; as a rule, active = well fitted inhibition curve with a large enough effect; inconclusive = small, poorly fitted or top-dose-only effect; inactive = no such curve, though single readings can be large or run the other way.

SMILES	CtBP-E1A blk	Six1-Eya2 blk	HP1b binding inh	JMJD2A Tudor inh	BAZ2B block	G9a block
CCOC(=O)c1c(C)[nH]c(C)c1S(=O)(=O)N1CCC(C(=O)Nc2ccc(C)c(N(C)C)c2)CC1	nt	nt	21.7%	-19.2%	-35.4%	?
COc1cc(OC)cc(C(=O)Oc2c(CN3CCOCC3)cc(Cl)c3cccnc23)c1	?	?	26.2%	-29.9%	22.4µM*	-29.9%
O=C(O)/C(=C\C(=O)c1ccccc1)Nc1ccccc1	nt	nt	nt	nt	79.4µM*	20µM*
COc1ccc(NS(=O)(=O)c2ccc3c(c2)n(C)c(=O)c(=O)n3C)cc1Cl	nt	nt	26.3%	-13.7%	nt	-3.7%[59 µM]
CC(=O)c1ccc(-c2ccc(C(=O)N3CCCc4ccccc43)o2)cc1	19.2	-18.7	-24.0%	?	?	44.7µM*
NS(=O)(=O)c1cccc(NC(=S)NCc2ccc3c(c2)OCO3)c1	-13.2	7.3	3.3%	-19.6%	-19.2%	50.1µM*
COC(=O)c1c(C)[nH]c(O)c1C=Nc1ccc(C#N)cc1	nt	-16.3	17.2%	?	100µM*	17.8µM*
Cc1ccc(-n2nc(C)c(/C=N/n3c(C)n[nH]c3=S)c2Cl)cc1	3.9	-4.0	30.4%	-19.7%	6.8%	3.16µM*
Oc1ccc(/C(Cc2ccccn2)=N\Nc2ccccc2)c(O)c1	-13.9	-13.0	-28.5%	?	31.6µM*	3.98µM*
COc1ccc2nc(C)cc(N/N=C/c3ccccc3)c2c1	-9.4	-2.4	-2.2%	?	-2.4%	-11.1%[12.7 µM]
O=C(COC(=O)c1cc(-c2ccco2)nc2ccccc12)NCc1ccc2c(c1)OCO2	-5.4	-17.7	22.8%	-13.7%	-9.2%	12.6µM*
CN(C)CCCN1C(=O)C(=O)/C(=C(/O)c2ccc3c(c2)OCCO3)C1c1ccco1 (configuration not stated)	nt	nt	nt	nt	2.1%	-0.9%
COc1ccc(C(=O)N2CCN(c3ccc(C)cc3C)CC2)cc1OC	-11.1	-19.9	27.6%	-14.8%	-6.8%	-17.8%
CC(=NNS(=O)(=O)c1ccc(C)cc1)c1ccncc1	-6.2	-1.1	nt	nt	nt	nt
CCOC(=O)C1CCC(CN(Cc2c(Cl)cccc2Cl)S(=O)(=O)c2ccc(F)c(C)c2)CC1 (configuration not stated)	nt	nt	35.0%	6.1%	8.0%	5.8%[59 µM]
COc1ccc(-c2cc(C)nc3c(-c4ccc(OC)c(OC)c4)c(C)nn23)cc1	nt	nt	-19.7%	28.2µM*	20µM*	14.1µM*
CC1CCN(CCOCCOc2ccc(Br)cc2Cl)CC1	1.1	12.7	?	2.82µM*	?	8.91µM*
Cc1ccc(NC(=O)c2ccc(CN3CC(=O)N4CCCCC4C3=O)cc2)cc1C (configuration not stated)	nt	nt	16.5%	-9.6%	-25.5%	-17.6%[59 µM]
COC(=O)CSc1nnc(NC(=O)c2ccc3c(c2)OCO3)s1	6.1	0.7	51.8%	-6.4%	-6.1%	31.6µM*
CCOc1ccc(NC(=O)c2oc3ccccc3c2NC(=O)Cc2cccc(C)c2)cc1	nt	nt	33.6%	-8.9%	0.0%	-4.4%[59 µM]
O=[N+]([O-])c1cccc(S(=O)(=O)Nc2nc3ccccc3nc2Nc2cccc(S(=O)(=O)N3CCCCC3)c2)c1	15.3	1.8	-10.9%	44.7µM*	?	39.8µM*
Cc1nc(N2CCCC2)ncc1C(=O)N1CCN(c2ccc(Cl)cc2)CC1	nt	nt	38.2%	-16.9%	79.4µM*	3.7%[59 µM]
Cc1ccc(-n2nc(C(=O)Nc3ccc(C)c(F)c3)c3c4ccccc4n(C)c3c2=O)cc1	nt	nt	12.0%	-7.3%	nt	-34.2%[59 µM]
O=[N+]([O-])c1ccc(Cl)cc1NCc1cccnc1	-1.8	-10.3	?	-25.0%	nt	nt
COc1ccc(-c2cc(C(F)(F)F)nc(S(C)(=O)=O)n2)cc1	2.9	3.9	30.9%	-17.1%	11.6%	-18.6%
SMILES	CtBP-E1A blk	Six1-Eya2 blk	HP1b binding inh	JMJD2A Tudor inh	BAZ2B block	G9a block
Cc1ccc(CN2CCN(/N=C/c3cc(Br)cc(Br)c3O)CC2)cc1	?	-26.8	?	?	-33.2%	-12.2%[59 µM]
COc1ccc(-c2c[n+]3c4n2CCCCC4=C(c2ccccc2)C3)cc1	-6.6	-8.5	-4.7%	39.8µM*	56.2µM*	14.1µM*
Cc1cc(NC(=O)/C=C/c2ccccc2Cl)no1	23.3	8.2	15.9%	-21.5%	5.5%	-11.0%[59 µM]
CCn1cc(C(=O)NCCc2ccc(OC)c(OC)c2)c(=O)c2cc(S(=O)(=O)N3CCC(C)CC3)ccc21	nt	nt	27.6%	-24.7%	nt	-26.0%[59 µM]
CCOC(=O)C1C(C(=O)OC)=C(c2ccc(F)cc2)c2ccc(OC)cc2N1S(=O)(=O)C(F)(F)F (configuration not stated)	nt	nt	nt	nt	nt	-1.8%[59 µM]
Cc1nc2c(-c3ccccc3)c(C)nn2c(C)c1CCC(=O)NCc1ccc(Cl)cc1	nt	nt	38.3%	14.8%	-0.4%	7.7%[59 µM]
COc1ccc2c(c1)CCc1c(C(=O)Nc3c(C)nn(Cc4c(Cl)cccc4Cl)c3C)noc1-2	nt	nt	21.5%	-14.3%	-1.1%	-44.9%[59 µM]
O=C1CN(C(=O)c2ccc(S(=O)(=O)N3CCCC3)cc2)C(c2ccccc2)c2cc(Br)ccc2N1 (configuration not stated)	nt	nt	26.1%	-16.7%	-0.4%	-21.4%[59 µM]
CCOc1ccc(-c2cccc(NS(=O)(=O)c3cc([N+](=O)[O-])ccc3Cl)c2)nn1	-16.1	-9.5	-12.4%	-35.9%	?	50.1µM*
Cc1cccc(C)c1NC(=O)CCCCCC1NC(=O)NC1C (configuration not stated)	0.1	15.6	52.9%	2.9%	8.91µM*	12.6µM*
O=[N+]([O-])c1ccccc1NCc1c(O)ccc2ccccc12	nt	-21.9	?	44.7µM*	35.5µM*	?
O=[N+]([O-])c1ccc(CSc2ccc(S(=O)(=O)N3CCCC3)cn2)cc1	-5.9	-13.8	18.5%	-18.6%	-5.6%	2.8%[2.33 µM]
Cc1ccccc1-c1nc(CN2CCC(C(=O)NCc3ccc(F)cc3)CC2)c(C)o1	nt	nt	19.2%	-28.6%	?	-34.5%[59 µM]
CCc1ccccc1NC(=O)c1ccc(CN2C(=O)CCn3nc(C)cc32)cc1	nt	nt	44.0%	-5.9%	0.6%	?
c1ccc(C2=Nc3c(ccc4ccccc34)C(c3ccncc3)=NN2)cc1	-6.3	-27.3	?	35.5µM*	35.5µM*	nt
C=CCN(c1ccccc1OC)S(=O)(=O)c1ccc(Cl)c(C(=O)Nc2ccc(N3CCOCC3)cc2)c1	-3.0	-15.1	3.5%	-30.8%	?	25.1µM*
CCOC(=O)C1=C(CSc2nc3c(cc2C#N)CCC3)OC(N)=C(C#N)C1c1ccccc1 (configuration not stated)	-2.8	-2.3	-14.3%	25.1µM*	-0.3%	-1.4%[59 µM]
CC1=CC(=O)C(C(C)C)=C/C1=N/OC(=O)c1cccc([N+](=O)[O-])c1	4.0	3.6	-21.2%	-32.0%	-10.2%	-16.4%[59 µM]
CCNC(=S)N1CCN(C(c2ccccc2)c2ccccc2)CC1	5.5	-5.4	16.4%	-34.3%	-0.9%	-12.5%[59 µM]
COc1cccc(N2CCN(CC(=O)Nc3nnc(-c4ccccc4)s3)CC2)c1	-23.5	?	-20.3%	89.1µM*	?	-6.3%[59 µM]
O=C(SCc1c(O)c2ccccc2oc1=O)c1ccccc1	-13.5	-5.8	nt	nt	nt	nt
